Laboratory results: PubChem BioAssay
The source made the active and inactive calls. Unless noted, how the calls were made is not given here.

Legend:
[1] = tested on: Wnt5a (protein binding on small-molecule microarray); assay: small molecules binding Wnt5a protein – biophysical, small-molecule microarray, 635/667 nm fluorescence, primary screen (AID 1142); conditions: 635 nm fluorescence, higher = more signal;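 further: fluorescence read at 667 nm with signal to noise per printed feature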
[2] = ATP-based viability of Huh7 replicon cells – cell-based, CellTiter-Glo luminescence, basal, 48 h, cytotoxicity control for HCV replication inhibitor project, primary screen (AID 1143); conditions: higher = more signal, called active from +8 up or from −8 down;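 further: Huh7 hepatoma cells carrying a hepatitis C replication reporter with no stimulus; test concentration not given here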
[3] = Pseudomonas biofilm growth suppression – PAO1 strain, BacTiter-Glo luminescence, LB-PBS, primary screen (AID 1144); conditions: P. aeruginosa PAO1 biofilm, 12 h, higher = more signal
[4] = basal CRE-LacZ reporter activity in PC12 – cell-based, unstimulated, primary screen (AID 1145); conditions: no forskolin, luminescence, 4.5 h, higher = more signal, called active from +8 up or from −8 down
[5] = forskolin-driven CRE-LacZ activity in PC12 – cell-based, CRE-LacZ reporter, forskolin-stimulated, primary screen (AID 1146); conditions: luminescence, 4.5 h, higher = more signal, called active from +8 up or from −8 down;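 further: PC12 cells with 6xCRE LacZ reporter stimulated by forskolin 10 µM; beta-galactosidase reporter signal reflecting CREB driven transcription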
[6] = molecular target: Streptavidin (Streptomyces avidinii) (UniProt P22629); assay: compounds binding control protein streptavidin – biophysical, small-molecule microarray, 635/667 nm fluorescence, artefact control for SMM compound annotation, primary screen (AID 1147); conditions: higher = more signal;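 further: signal reflects streptavidin binding to arrayed compounds as a control protein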
[7] = probe aInhba binding on compound microarray – biochemical, small-molecule microarray, 635/667 nm fluorescence, primary screen (AID 1148); conditions: higher = more signal;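 further: score merges 667nm spot fluorescence with signal-to-noise for antibody binding to printed compounds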
Torsin-1A (Homo sapiens) [8] = molecular target: Torsin-1A (Homo sapiens) (UniProt O14656); assay: TOR1A wild-type binding on microarray – cell lysate, small-molecule microarray, lysate, 635/667 nm, primary screen (AID 1149); conditions: COS7 hTOR1A-WT lysate, 635 nm fluorescence, higher = more signal
Torsin-1A (Homo sapiens) [9] = molecular target: Torsin-1A (Homo sapiens) (UniProt O14656); assay: torsin A mutant lysate binding on microarrays – cell lysate, small-molecule microarray, COS7 lysate, 635/667 nm fluorescence, primary screen (AID 1150); conditions: COS7 hTOR1A mutant lysate, 635 nm fluorescence, higher = more signal;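 further: score pools 667 nm emission and signal to noise measuring lysate protein binding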
[10] = tested on: Sonic hedgehog protein (Shh); assay: Sonic hedgehog microarray binding compounds – biochemical, small-molecule microarray, 635/667 nm fluorescence, primary screen (AID 1151); conditions: 635 nm fluorescence, higher = more signal;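 further: Shh protein binding to compounds spotted on small-molecule microarray slides; score combines spot fluorescence intensity with signal-to-noise across triplicate slides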

Sequence of Streptavidin (Streptomyces avidinii) (P22629 whole entry, looked up): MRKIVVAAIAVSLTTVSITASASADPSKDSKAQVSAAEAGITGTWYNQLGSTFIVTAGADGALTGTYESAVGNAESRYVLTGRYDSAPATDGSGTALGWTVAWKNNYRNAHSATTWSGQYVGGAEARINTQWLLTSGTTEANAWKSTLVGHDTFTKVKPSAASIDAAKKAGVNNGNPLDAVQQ
Sequence of Torsin-1A (Homo sapiens) (O14656 whole entry, looked up): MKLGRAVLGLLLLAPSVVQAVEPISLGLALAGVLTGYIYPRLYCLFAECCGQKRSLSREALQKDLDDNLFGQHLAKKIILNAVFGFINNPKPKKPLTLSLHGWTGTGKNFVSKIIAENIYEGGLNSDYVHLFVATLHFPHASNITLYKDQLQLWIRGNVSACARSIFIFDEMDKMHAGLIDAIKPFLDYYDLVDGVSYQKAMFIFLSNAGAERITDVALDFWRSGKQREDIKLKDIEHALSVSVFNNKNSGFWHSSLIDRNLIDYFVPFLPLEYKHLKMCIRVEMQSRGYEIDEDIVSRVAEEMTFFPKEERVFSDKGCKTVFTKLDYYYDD

SMILES	composite z-score [1]	z-score [2]	z-score [3]	z-score [4]	z-score [5]	composite z-score [6]	composite z-score [7]	composite z-score (Torsin-1A (Homo sapiens) [8])	composite z-score (Torsin-1A (Homo sapiens) [9])	composite z-score [10]
C=CC[C@]1(C(=O)N2CCCCC2)N=C(c2ccc(OCCCO)cc2)O[C@H]1c1ccccc1CN=[N+]=[N-]	0.518	-4.07 (inactive)	-1.44 (inactive)	1.45 (inactive)	1.86 (inactive)	0.997	0.121	0.0016	0.361	-0.27
CCCCC=C[C@@H](NC(=O)OCc1ccccc1Cl)c1ccccc1	1.45	-0.392 (inactive)	-0.146 (inactive)	0.394 (inactive)	1.02 (inactive)	0.484	0.592	-0.266	0.665	0.62
C=CC[C@@]1(C(=O)NCCCOC)N=C(c2ccc(OCCCO)cc2)O[C@@H]1c1ccccc1	0.452	-1.92 (inactive)	0.305 (inactive)	1.51 (inactive)	-0.68 (inactive)	0.428	0.771	0.478	1.3	-0.499
COC(=O)[C@@]1(Cc2ccccc2)[C@H]2c3cc(C(=O)N4CCCC4)n(CCc4ccccn4)c3C[C@H]2CN1C(=O)c1ccccc1	0.372	-0.917 (inactive)	1.09 (inactive)	0.201 (inactive)	0.755 (inactive)	1.94	0.605	1.11	1.4	0.311
CCCNC(=O)[C@@]1(C)c2ccccc2C(=O)N(c2ccc(C)cn2)[C@H]1c1ccc(CO)cc1	-0.297	0.242 (inactive)	-0.31 (inactive)	1.29 (inactive)	-0.0049 (inactive)	-0.516	0.0398	0.399	0.266	0.224
CCCCC(CC)C(O)C1C=CC2C(=O)N(c3ccccc3)C(=O)C2N1Nc1ccccc1F (stereo not given)	0.507	-2.32 (inactive)	-0.786 (inactive)	-0.433 (inactive)	-0.208 (inactive)	0.0844	-0.128	0.136	0.663	-0.045
C=CCNC(=O)[C@@H]1[C@H]2C(=O)O[C@H](c3ccccc3)[C@H](c3ccccc3)N2[C@H](c2ccccc2OCCO)[C@@]12C(=O)Nc1ccc(C#CCC(C(=O)OC)C(=O)OC)cc12	0.0142	-6.3 (inactive)	0.616 (inactive)	-0.191 (inactive)	-1.03 (inactive)	0.0625	0.84	0.834	0.566	0.499
COC(=O)c1c(CC[C@@H](CO)NC(=O)N[C@@H](C)Cn2cc(-c3ccccn3)nn2)oc(C(C)=O)c1C(=O)OC	0.182	-2.77 (inactive)	-0.243 (inactive)	1.21 (inactive)	0.363 (inactive)	-0.893	0.154	0.372	0.591	1.74
COC(=O)[C@@]1(Cc2ccc(OC)cc2)[C@H]2c3cc(C(=O)N4CCCC4)n(CCc4c[nH]c5ccc(O)cc45)c3C[C@H]2CN1C(=O)c1ccccc1	0.431	-0.759 (inactive)	0.34 (inactive)	0.587 (inactive)	-0.397 (inactive)	0.971	0.192	0.132	0.318	-0.229
CC(C)N1C(=O)c2ccccc2[C@@H](C(=O)NCCN2CCOCC2)[C@@H]1c1ccc(CO)cc1	-1.15	0.179 (inactive)	-0.0165 (inactive)	0.324 (inactive)	-0.107 (inactive)	-1.14	-0.238	-3.17	-1.46	-1.49
COC(=O)c1c(CC[C@@H](CO)NC(=O)N2CCC[C@H]2Cn2cc(C3(O)CCCCC3)nn2)oc(C(C)=O)c1C(=O)OC	-0.0505	-0.257 (inactive)	-0.156 (inactive)	0.498 (inactive)	0.306 (inactive)	0.429	-0.0448	0.666	0.895	1.44
CC1=C2[C@@H](CCc3ccccc3)OB(O)C[C@@H]2[C@@H]2C(=O)N(C)C(=O)[C@@H]2C1	0.318	-0.239 (inactive)	-0.294 (inactive)	-0.866 (inactive)	0.829 (inactive)	-0.0498	-0.252	-0.126	0.355	0.464
CCCN1C(=O)[C@@]2(Cc3ccccc31)N=C(c1ccc(OCCCO)cc1)O[C@H]2c1ccccc1	1.16	-3.36 (inactive)	0.849 (inactive)	2.07 (inactive)	-0.0414 (inactive)	0.469	-0.016	1.71	1.34	1.01
NC(=O)NCC#Cc1ccc2c(c1)[C@]1(C(=O)N2)[C@H](c2ccccc2OCCO)N2[C@H](c3ccccc3)[C@H](c3ccccc3)OC(=O)[C@H]2[C@@H]1C(=O)NC[C@H](O)c1ccccc1	-0.287	-2.62 (inactive)	0.129 (inactive)	0.0384 (inactive)	-0.278 (inactive)	0.83	-0.101	0.142	-0.487	-0.174
CCOC(=O)C1=C[C@@H](C(C)(C)C)N(S(=O)(=O)c2ccc(C)cc2)[C@H]1c1cccc2ccccc12	-0.219	-4.9 (inactive)	0.873 (inactive)	1.14 (inactive)	0.705 (inactive)	0.823	0.0421	-0.331	0.406	-0.165
